An excerpt weighted towards active compounds, which were near 5.1% of everything screened.
S1P3 antag: blocks the human S1P3 receptor. CHO S1P3 NFAT-BLA reporter, FRET fluorescence, antagonist mode. inhibition, % at 4.98 µM. hit rate 0.27% among 170,000. AID 485;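 active means inhibition above the plate cutoff, the mean inhibition of test wells on that plate plus 3 SD, cut at about 28% in these data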;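 further: cells challenged with S1P at its EC80 of 0.8 µM; blue over green emission ratio from cleaved BLA substrate after 4 h stimulation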
ROMK primary: modulators of human ROMK potassium channel. hit rate 2% among 130,000. Tet-inducible ROMK, thallium flux fluorescence; actives lie on both sides. AID 1918. B-score at 10 µM. P48048;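 active means signal ratio slope over the read window, or its plate-corrected B-score, at least 3 SD from the plate mean, either direction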;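 further: B-score of the F/F0 ratio slope over 7 to 12 s after thallium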
S1P4 ag: human S1P4 receptor agonism | O95977 | S1P4-expressing cell line, agonist reporter assay | activation, % at 4.98 µM | hit rate 0.35% among 220,000 | AID 1509; in the data active means activation above about 11%
RAM inhibit: yeast RAM network inhibition. inhibition, % at 50 µM. AID 868. S. cerevisiae dse1pr::URA3 reporter, 5-FOA growth OD615, 2 d; analog-sensitive cbk1-as2 kinase mutant strain. hit rate 1.8% among 190,000;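 active means inhibition above a set limit, 3 SD over mean compound inhibition, cut at about 8.4% in these data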;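 further: inhibition rescues growth on 5-FOA so higher OD means more RAM inhibition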
KCC2 mod: KCC2 (human) Cl- transport modulation | Q9H2X9 | B-score of Tl+ flux slope (higher = more flux/activation; lower = inhibition) at 10 µM | KCC2 cells, thallium flux FluoZin-2 fluorescence | hit rate 2.2% among 190,000;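 active means thallium flux slope and its plate-corrected score both differing from the plate sample mean at a set confidence after two filtering rounds, in either direction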;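 further: slope of fluorescence scaled to starting intensity during 10 to 20 s after thallium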
S1P4 antagonist: human S1P4 receptor antagonism; O95977; hit rate 0.26% among 220,000; inhibition, % at 4.98 µM; S1P4-expressing cells, antagonist mode, reporter read-out; in the data active means inhibition above about 29%
ROMK hit retest: retested hit modulating human ROMK potassium channel | ROMK thallium flux, fluorescence ratio; active compounds read low | shares compounds with ROMK primary | hit rate 54% among 3,000 | AID 1917 | normalized thallium flux (F/F0 slope) at 10 µM;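 active means Flux at 10 µM at least 3 SD below or above vehicle control mean in one or both replicates; inconclusive means no clear call, values can overlap the other calls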
A number is an active result; - = inactive; ? = inconclusive; . = no result shown.

SMILES	S1P3 antag	ROMK primary	S1P4 ag	RAM inhibit	KCC2 mod	S1P4 antagonist	ROMK hit retest
CCC1(C(=O)O)NC(c2cc(OC)ccc2O)C2C(=O)N(Cc3ccccc3)C(=O)C21 (stereo not given)	-	.	-	-	-	-	.
COc1ccc(C(=O)ON=C2CCN(c3ccc([N+](=O)[O-])cc3)CC2)cc1	.	.	-	-	-	-	.
CCCN(CC(=O)Nc1ccc(Cl)cc1Cl)C(=O)/C=C/c1cccc([N+](=O)[O-])c1	-	.	-	-	-	-	.
CCOC(=O)CN/C=C(\C#N)c1ccccc1	-	-	-	-	-	-	.
C=CC#CC1(O)CC(C)[N+](C)(C)CC1C (stereo not given)	-	-	-	-	-	-	-
CCCC(=O)Nc1nc(C)c(-c2csc(Nc3ccccc3C)n2)s1	.	-15	-	-	-	-	?
CCNc1ccc(S(=O)(=O)N(C)C)cc1NCC(=O)Nc1ccc(Br)cc1F	-	-3.2	-	-	-	-	0.062
N#C/C(=C/c1ccncc1)c1nc2ccccc2c(=O)[nH]1	-	-6.6	-	.	-	-	0.042
O=C1CC(C(F)(F)F)=NN1	-	.	-	.	-	-	.
CSc1cccc(CN2CCC(CO)(Cc3cccc(C(F)(F)F)c3)CC2)c1	-	-3.51	-	-	-	-	0.0628
CCN1CCS/C1=C\C=C\C1=[N+](CC)CCS1	-	.	-	-	.	-	?
CNC(=S)NCC(O)c1ccc([N+](=O)[O-])cc1 (stereo not given)	-	-	-	-	-	-	.
Fc1cc(NCc2ccccc2)nc(NCc2ccccc2)n1	-	-5.75	-	-	-	-	0.05
COc1ccccc1-c1nnc(SCC(=O)c2ccc(C3CCCCC3)cc2)n1Cc1ccco1	.	.	-	-	.	-	.
O=C(C1=C[C@H](c2ccccc2)C[C@H](OCCCCO)O1)N1CCOCC1	-	.	-	-	-	-	.
CNC(=O)/C(C#N)=C/c1c(N(Cc2ccccc2)Cc2ccccc2)nc2c(C)cccn2c1=O	-	.	-	-	-	-	0.059
O=C(Cc1ccccc1)Nc1ccc(N2CCOCC2)cc1	-	-2	-	-	-	-	-
CCOc1cc2c3c(c1)C(C)=CC(C)(C)N3C(=O)C2=O	-	3.2	-	-	-	-	-
Cc1ccc([N+](=O)[O-])c(OCCn2cnc3ccccc32)c1	-	-2.96	-	-	-	-	?
COc1cccc(NC(=O)N2CCN(c3nc(-c4cccc(OC)c4)cs3)CC2)c1	-	.	-	.	-	-	0.068
Cc1c(C(=O)Nc2ccc3c(c2)OCO3)sc2ncn(CC(=O)N3CC(C)CC(C)C3)c(=O)c12 (stereo not given)	.	-	-	-	-	-	.
CCN(CC)S(=O)(=O)c1ccc(OC(C)C)c(NC(=O)c2c3c(nc4ccccc24)CCN(Cc2ccccc2)C3)c1	-	-3.04	-	-	-	-	0.0592
O=C(Nc1cccc(Cl)c1)C1C2CCC3C(CCC21)C3(Cl)Cl (stereo not given)	-	.	-	-	-	-	.
COc1ccc(NC(=O)c2cc(-c3cccc(OC)c3)on2)cc1	-	-4.42	-	-	-	-	-
CCOC(=O)c1c(NC(=S)Nc2ccc(OC)cc2)sc2c1CCC2	-	.	-	-	-	-	.
SMILES	S1P3 antag	ROMK primary	S1P4 ag	RAM inhibit	KCC2 mod	S1P4 antagonist	ROMK hit retest
Cc1ccc(-n2c(CNc3cccc(Cl)c3)n[nH]c2=S)cc1	-	-	-	-	-	-	.
COC(=O)[C@@]1(Cc2ccc(OC)cc2)[C@H]2c3cc(C(=O)N(C)C)n(CCc4ccc(OC)c(Br)c4)c3C[C@H]2CN1C(=O)c1ccccc1	-	-3.85	-	-	-	-	0.0648
Cc1ccc(C(=O)NC(=S)Nc2ccc(NC(=O)c3cccs3)cc2)cc1[N+](=O)[O-]	-	.	-	-	-	-	.
C/C(CCc1ccccc1)=N/NC(=O)C(=O)NC(C)c1ccccc1 (stereo not given)	-	.	-	-	-	-	.
COc1cc2c(cc1OC)CN(C(=O)c1ccc3nc[nH]c3c1)CC2	-	3.4	-	-	-	-	-
CC(=O)C1(C)OC(N)=C(C#N)C(c2ccccc2)C1(C#N)C#N (stereo not given)	.	-3.3	-	-	-	-	?
O=C(NCCc1ccccc1)C(=O)NN=C1CCCC1	.	2.8	-	-	-	-	-
CCOc1ccc(CNCCNC(=O)c2nonc2N)cc1	-	-	-	-	-	-	.
O=C(CCN1C(=O)C2C3C=CC(C3)C2C1=O)N1CCN(c2ccc([N+](=O)[O-])cc2)CC1 (stereo not given)	-	-	-	-	-	-	-
C=CCOC(=O)C1=C(C)OC(N)=C(C#N)C1c1c(C)nn(-c2ccccc2)c1Cl (stereo not given)	-	-4	-	-	-	-	0.059
Cc1ccc(OCCOCCn2cnc3ccccc3c2=O)c([N+](=O)[O-])c1	-	-	-	-	-	-	.
OCCC1CN(Cc2cccc3nccnc23)CCN1Cc1ccc(F)cc1 (stereo not given)	-	.	-	.	-	-	.
COc1ccc(Cc2n[nH]c(=S)n(N)c2=O)cc1	-	-	-	-	-	-	.
O=S(=O)(c1cccc(S(=O)(=O)N2CCCC2)c1)c1cccc(S(=O)(=O)N2CCCC2)c1	-	-5.74	-	-	-	-	0.0656
NC(=O)C1CCN(C2=C(Cl)C(=O)c3ccccc3C2=O)CC1	.	.	-	-	-	-	0.053
Cc1ccc(C(=O)Cn2c(C)cc(C)c(C#N)c2=O)cc1	-	.	-	-	-	-	.
Cc1cccc(Nc2nc(CC(=O)O)cs2)c1	-	-	-	-	-	-	.
CC1CCCC(C)N1C(=O)Cn1c(SCC(=O)NCc2ccc3c(c2)OCO3)nc2ccccc21 (stereo not given)	.	-3.87	-	8.9	.	-	0.0608
CCCCCOc1ccc(CSC(=N)N)cc1[N+](=O)[O-]	.	.	-	-	-	-	0.0519
CCn1c(SCC(=O)c2ccccc2)nc2sc3c(c2c1=O)CCN(C)C3	-	-	-	.	-	-	.
O=[N+]([O-])/C=C\c1ccc(N2CCCC2)c(F)c1	-	.	-	-	-	-	0.042
Cc1cc(OCc2ccc(F)cc2)nc(-c2ccccc2O)n1	-	-	-	-	.	-	.
CCNc1nc(-c2ccc(OC(F)F)cc2)c(C)s1	-	-4.5	-	-	-	-	0.062
O=C(CSc1ccc2ccccc2n1)NCc1ccc2c(c1)OCO2	-	-5.25	-	-	-	-	?
CCOc1ccc(C(C)=O)cc1CSC(=N)N	-	-	-	-	-	-	.
Cc1ccc(Cn2c(=N)n(CC(=O)c3ccccc3)c3ccccc32)cc1	-	-5.2	-	-	-	-	0.052
COc1cccc(NC(=O)Nc2ccc(Br)cn2)c1	-	.	-	.	-	-	.
N#CC(C#N)=C1C=CC=CN1/C(=C\c1ccco1)C(=O)c1ccc(Cl)cc1	-	-3	-	-	-	-	0.045
N#C/C(=C(/O)COc1ccc(Br)cc1)c1nnc2n1CCCCC2	-	-	-	-	-	-	.
Cc1ccc(CNc2nc(C)nc3sc4c(c23)CCC4)cc1	.	.	-	-	-	-	.
